The record followed here is PubChem BioAssay.

Results filed as inconclusive are left out. Calls of active or inactive are those of the source.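 Rule for the calls, unless noted: active = inhibition above 50%, about 3 SD of the validation set; inactive = the rest.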

The nature of test [1]: rapamycin-like changes in RPL19A-GFP expression – cell-based, S. cerevisiae, multiplex flow cytometry, primary screen (AID 1862; in the data active = percent of DMSO control GFP below about 86%;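 note: lower values mimic rapamycin by blocking the RPL19A rise seen in DMSO cells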). As to conditions: S. cerevisiae RPL19A-GFP strain, flow cytometry fluorescence, 3 h; at 10 µM; stronger effect = lower value.
Test [2] can be described thus: TOR pathway GLN3 branch reporter MEP2-GFP changes – S. cerevisiae, multiplex flow cytometry, primary screen (AID 1867;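 active = GFP response, as percent of the DMSO control, above the screen-wide mean plus 3 SD, about 139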;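 note: median GFP channel fluorescence of barcode-gated MEP2-GFP cells measured by flow cytometry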). As to conditions: S. cerevisiae MEP2-GFP strain, 3 h, at 10 µM, stronger effect = higher value, 100% means same as DMSO wells.
Test [3] in a line: TOR pathway RTG branch CIT2 reporter changes – S. cerevisiae, GFP fusion, multiplex flow cytometry, primary screen (AID 1870;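 active = percent response above a set limit, the screen-wide mean plus 3 SD, cut at about 130% in these data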;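 note: barcoded CIT2-GFP strain pooled with four other GFP strains with rapamycin as positive control; median GFP fluorescence per well over plate mean of DMSO wells so 100% = DMSO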). Conditions: S. cerevisiae CIT2-GFP expression, 3 h, at 10 µM, stronger effect = higher value.
Test [4] in a line: TOR pathway LAP4-GFP level changes – S. cerevisiae, multiplex flow cytometry, primary screen (AID 1873;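 active = GFP signal, as percent of the solvent control, above the screen mean plus 3 SD, about 149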). Conditions: S. cerevisiae LAP4-GFP expression, 3 h, at 10 µM, stronger effect = higher value.
Test [5] can be described thus: yeast AGP1-GFP level changes, GLN3 branch – cell-based, multiplex flow cytometry, S. cerevisiae, primary screen (AID 1887;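 active = GFP signal above the screen-wide mean plus 3 SD, that is over about 124.5% of the solvent control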;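 note: AGP1-GFP fusion strain of S. cerevisiae within a five-strain barcoded multiplex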). As to conditions: 3 h, at 10 µM, stronger effect = higher value.
Test [6] in a line: reduced mouse 2C T cell binding to pMHC/ICAM-1 vesicles – MLPCN validation set, flow cytometry, LFA-1/ICAM-1 modulator project, pilot screen (AID 2523;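 active = response below a set limit, under 55% cells CD8-positive and vesicle-bound, and CD8 cells' 90th-percentile brightness under 279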;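 for vesicle binding response: mean PE anti-B7-1 fluorescence of CD8+ cells relative to row control; 100% = QL9-loaded vesicles with DMSO vehicle in the same plate row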). Conditions: 2C mouse CD8+ T cells, at 7 µM, stronger effect = lower value; double positive events: measured here: CD8+/vesicle+ event percentage.
In test [7] the target is Integrin beta-1 (Homo sapiens) + Integrin alpha-4 (Homo sapiens) (UniProt P13612+P05556). Nature of the test: alpha4beta1 integrin LIBS antibody binding reduction – U937 cells, HUTS-21 mAb, flow cytometry, validation set, VLA-4 allosteric modulator project, pilot screen (AID 2674).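 Note: antibody binding induced by the VLA-4 ligand LDV present at three times its Kd; 0% = LDV ligand with antibody and no compound and 100% = antibody without LDV.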 Conditions: HUTS-21 LIBS mAb binding, at 6.7 µM, stronger effect = higher value, binding induced by LDV ligand.
Integrin beta-1 (Homo sapiens) + Integrin alpha-4 (Homo sapiens), sequence (P05556 whole entry, looked up): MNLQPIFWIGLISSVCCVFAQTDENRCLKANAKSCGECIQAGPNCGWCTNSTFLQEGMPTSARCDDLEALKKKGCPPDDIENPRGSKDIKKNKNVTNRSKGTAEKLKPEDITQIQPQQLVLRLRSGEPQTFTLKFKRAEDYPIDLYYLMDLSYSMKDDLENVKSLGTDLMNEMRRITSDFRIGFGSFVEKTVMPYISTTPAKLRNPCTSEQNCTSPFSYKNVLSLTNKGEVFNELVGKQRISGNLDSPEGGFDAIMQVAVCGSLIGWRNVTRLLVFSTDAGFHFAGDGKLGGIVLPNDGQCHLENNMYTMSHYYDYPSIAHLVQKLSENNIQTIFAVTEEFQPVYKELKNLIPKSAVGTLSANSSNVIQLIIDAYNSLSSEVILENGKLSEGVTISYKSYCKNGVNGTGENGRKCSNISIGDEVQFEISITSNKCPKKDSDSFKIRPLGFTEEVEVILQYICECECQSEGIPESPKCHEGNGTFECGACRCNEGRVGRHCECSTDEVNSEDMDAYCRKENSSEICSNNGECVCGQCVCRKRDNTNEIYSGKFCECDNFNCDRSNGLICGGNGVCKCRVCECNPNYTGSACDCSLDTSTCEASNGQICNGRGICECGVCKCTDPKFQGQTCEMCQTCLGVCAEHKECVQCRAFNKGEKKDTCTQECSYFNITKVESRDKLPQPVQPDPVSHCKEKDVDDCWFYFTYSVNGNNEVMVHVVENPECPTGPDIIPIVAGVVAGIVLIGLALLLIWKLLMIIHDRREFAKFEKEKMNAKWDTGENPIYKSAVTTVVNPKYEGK
Integrin beta-1 (Homo sapiens) + Integrin alpha-4 (Homo sapiens), sequence (P13612 whole entry, looked up): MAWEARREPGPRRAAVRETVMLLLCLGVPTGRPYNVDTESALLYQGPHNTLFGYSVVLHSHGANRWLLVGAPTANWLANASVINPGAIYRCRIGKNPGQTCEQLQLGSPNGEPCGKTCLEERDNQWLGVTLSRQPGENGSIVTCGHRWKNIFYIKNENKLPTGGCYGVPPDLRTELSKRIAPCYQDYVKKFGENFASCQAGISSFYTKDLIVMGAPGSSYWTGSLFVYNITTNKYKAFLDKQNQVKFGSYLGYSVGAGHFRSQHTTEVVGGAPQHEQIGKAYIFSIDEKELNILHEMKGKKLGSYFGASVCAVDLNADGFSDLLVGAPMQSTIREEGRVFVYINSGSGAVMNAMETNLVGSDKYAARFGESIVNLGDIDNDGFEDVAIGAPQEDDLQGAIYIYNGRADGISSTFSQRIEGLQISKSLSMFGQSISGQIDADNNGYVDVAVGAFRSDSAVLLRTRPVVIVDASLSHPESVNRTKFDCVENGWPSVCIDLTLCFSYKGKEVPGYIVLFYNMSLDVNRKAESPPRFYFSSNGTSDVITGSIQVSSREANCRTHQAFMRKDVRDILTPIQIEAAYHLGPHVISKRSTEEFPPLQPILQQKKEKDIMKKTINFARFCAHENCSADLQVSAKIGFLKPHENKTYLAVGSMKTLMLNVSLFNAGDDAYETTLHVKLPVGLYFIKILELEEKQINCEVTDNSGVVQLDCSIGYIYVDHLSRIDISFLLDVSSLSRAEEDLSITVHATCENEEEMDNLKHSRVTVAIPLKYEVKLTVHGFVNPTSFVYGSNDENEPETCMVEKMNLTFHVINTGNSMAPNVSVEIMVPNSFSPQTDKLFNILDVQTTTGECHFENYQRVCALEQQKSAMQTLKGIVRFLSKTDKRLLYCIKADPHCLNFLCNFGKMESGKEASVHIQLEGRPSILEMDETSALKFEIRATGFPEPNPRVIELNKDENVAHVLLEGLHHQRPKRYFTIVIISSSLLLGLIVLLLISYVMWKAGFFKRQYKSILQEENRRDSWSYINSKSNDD

Test [8] in a line: calorie-restriction mimetic ROS inhibitors, yeast – validation compound set, pilot screen (AID 2706;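 active = superoxide response below 65% of plate, a cut near 3 SD across the whole screen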;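 note: yeast exposed to compound for one week at 30 degrees C before staining; 100% = mean of all compound wells on the same plate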). Conditions: S. cerevisiae aging, superoxide DHE fluorescence; at 10 µM; stronger effect = lower value.
In test [9] the target is Beta-adrenergic receptor kinase 1 (Homo sapiens) (UniProt P25098). Briefly: GRK2 binders displacing RNA aptamer, biochemical, validation, human GRK2, bead flow cytometry (AID 488806;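 active = aptamer binding inhibition above 30%, about 3 SD of noise from non-fluorescent compounds; inactive = inhibition at or below 30%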). As to conditions: bead-bound GRK2, FAM-aptamer displacement, at 10 µM, stronger effect = higher value.
Beta-adrenergic receptor kinase 1 (Homo sapiens), sequence (P25098 whole entry, looked up): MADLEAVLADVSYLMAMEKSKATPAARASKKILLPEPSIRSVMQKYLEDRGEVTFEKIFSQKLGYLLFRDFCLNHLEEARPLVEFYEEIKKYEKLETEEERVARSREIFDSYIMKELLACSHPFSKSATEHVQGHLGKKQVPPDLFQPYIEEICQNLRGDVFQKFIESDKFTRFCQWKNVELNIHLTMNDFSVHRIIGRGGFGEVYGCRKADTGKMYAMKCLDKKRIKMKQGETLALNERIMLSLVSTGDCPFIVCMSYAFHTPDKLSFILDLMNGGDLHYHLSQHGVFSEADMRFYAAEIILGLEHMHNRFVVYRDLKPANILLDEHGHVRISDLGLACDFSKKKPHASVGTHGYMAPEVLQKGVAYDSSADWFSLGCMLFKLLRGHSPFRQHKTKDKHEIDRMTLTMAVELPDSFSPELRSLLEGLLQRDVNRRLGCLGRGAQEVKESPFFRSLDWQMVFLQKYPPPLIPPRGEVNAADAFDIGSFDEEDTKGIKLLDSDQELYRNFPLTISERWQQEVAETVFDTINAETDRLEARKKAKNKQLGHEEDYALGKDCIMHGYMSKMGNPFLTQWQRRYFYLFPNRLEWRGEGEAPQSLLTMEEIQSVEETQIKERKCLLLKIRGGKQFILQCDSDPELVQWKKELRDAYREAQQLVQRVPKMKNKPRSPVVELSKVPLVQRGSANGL
For test [10], the target named is Beta-2 adrenergic receptor (Homo sapiens) (UniProt P07550). Briefly: agonist-induced loss of surface beta2AR – cell-based, FAP fluorogen, flow cytometry, validation set, pilot screen (AID 504459;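 active = percent response above 42, roughly 3 SD of non-fluorescent test compounds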;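 note: agonist-driven loss of surface beta2AR via internalization measured by FAP dye flow cytometry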). As to conditions: Am2.2-beta2AR cells, at 10 µM, stronger effect = higher value.
Beta-2 adrenergic receptor (Homo sapiens), sequence (P07550 whole entry, looked up): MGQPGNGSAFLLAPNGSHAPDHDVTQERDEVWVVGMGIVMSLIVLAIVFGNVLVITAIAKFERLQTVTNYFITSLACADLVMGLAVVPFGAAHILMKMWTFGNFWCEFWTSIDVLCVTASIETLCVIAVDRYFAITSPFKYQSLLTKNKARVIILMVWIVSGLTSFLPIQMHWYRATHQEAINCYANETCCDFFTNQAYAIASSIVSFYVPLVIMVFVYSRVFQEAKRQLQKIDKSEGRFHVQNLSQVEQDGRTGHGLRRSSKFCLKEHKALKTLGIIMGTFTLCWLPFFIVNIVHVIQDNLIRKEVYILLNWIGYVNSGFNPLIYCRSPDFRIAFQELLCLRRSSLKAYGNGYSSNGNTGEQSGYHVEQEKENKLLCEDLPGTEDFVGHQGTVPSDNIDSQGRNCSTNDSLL
Test [11] addresses AP-2 complex subunit beta (Homo sapiens) (UniProt P63010). Nature of the test: beta-arrestin/AP2 interaction blockers – biochemical, validation set, GST-AP2 beads, flow cytometry, pilot screen (AID 504541;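 active = inhibition above 54%, about 3 SD of non-fluorescent compounds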;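 note: AP2 carries R879A mutation and is captured from E. coli lysate; bead-bound FITC arrestin peptide fluorescence measuring arrestin peptide binding to AP2; 0% = DMSO wells and 100% = excess unlabeled arrestin peptide control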). Conditions: FITC arrestin peptide, at 10 µM, stronger effect = higher value, AP2 beta2 appendage fragment, R879A mutant.
The nature of test [12]: cytosolic pH regulators acting via V-ATPase – S. cerevisiae, pHLuorin, HTS validation (AID 504600; in the data active = response above about 15%;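 note: plate controls were DMSO for no effect and reference compound for full effect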). Conditions: V-ATPase proton transport, at 10 µM, stronger effect = higher value.
In test [13] the test system is anti-desmoglein-3 scFv antibody binding to human DSG3. Briefly: blockers of pathogenic pemphigus antibody–desmoglein-3 binding – biochemical, validation compound set, bead-based, flow cytometry, pilot screen (AID 588368;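 active = binding below the plate cutoff, the plate median minus 3 SD, with a reading above zero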;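 note: signal is the median channel fluorescence of bead-bound GFP antibody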). As to conditions: Protein G beads, DSG3-Fc, scFv-GFP binding, at 10 µM, stronger effect = lower value.
Test [14] can be described thus: Nile Red efflux blockade in pump-expressing yeast – validation compound set, multiplex, phenotypic, pilot screen (AID 588506;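 active = efflux inhibition above 0.42, the validation set average plus 4 SD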;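 note: Nile Red retained in cells so higher fluorescence means more efflux inhibition; 0 = negative control wells and 1 = enniatin B 25 µM full block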). As to conditions: S. cerevisiae pump-expressing triplex, Nile Red efflux flow cytometry; at 10 µM; stronger effect = higher value; the pumps come from Candida albicans.
Test [15] concerns the target ATP-binding cassette sub-family B member 6 (Homo sapiens) (UniProt Q9NP58). Nature of the test: blockers of ABCB6-driven porphyrin uptake – K562-ABCB6 cells, flow cytometry, validation set, pilot screen (AID 588550;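 active = inhibition above the screen-wide mean plus 3 SD, about 51%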;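 note: 0% = DMSO wells and 100% = benzethonium chloride 70 µM positive control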). As to conditions: K562-ABCB6 porphyrin accumulation, 1 h, at 10 µM, stronger effect = higher value.
Test [16] can be described thus: AML differentiation inducers, ER-HoxA9 marrow cells – cell-based, GFP/MAC1 double positive, flow cytometry, validation set, primary screen (AID 588685;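 active = differentiation response of at least 50%, scaled between solvent and reference control, from cells with both markers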;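 note: compound exposure lasts four days before antibody staining and flow analysis; 0% = DMSO wells and 100% = 5 µM fulvestrant positive control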). As to conditions: stronger effect = higher value, normalized: vehicle 0, fulvestrant 100.

ATP-binding cassette sub-family B member 6 (Homo sapiens), sequence (Q9NP58 whole entry, looked up): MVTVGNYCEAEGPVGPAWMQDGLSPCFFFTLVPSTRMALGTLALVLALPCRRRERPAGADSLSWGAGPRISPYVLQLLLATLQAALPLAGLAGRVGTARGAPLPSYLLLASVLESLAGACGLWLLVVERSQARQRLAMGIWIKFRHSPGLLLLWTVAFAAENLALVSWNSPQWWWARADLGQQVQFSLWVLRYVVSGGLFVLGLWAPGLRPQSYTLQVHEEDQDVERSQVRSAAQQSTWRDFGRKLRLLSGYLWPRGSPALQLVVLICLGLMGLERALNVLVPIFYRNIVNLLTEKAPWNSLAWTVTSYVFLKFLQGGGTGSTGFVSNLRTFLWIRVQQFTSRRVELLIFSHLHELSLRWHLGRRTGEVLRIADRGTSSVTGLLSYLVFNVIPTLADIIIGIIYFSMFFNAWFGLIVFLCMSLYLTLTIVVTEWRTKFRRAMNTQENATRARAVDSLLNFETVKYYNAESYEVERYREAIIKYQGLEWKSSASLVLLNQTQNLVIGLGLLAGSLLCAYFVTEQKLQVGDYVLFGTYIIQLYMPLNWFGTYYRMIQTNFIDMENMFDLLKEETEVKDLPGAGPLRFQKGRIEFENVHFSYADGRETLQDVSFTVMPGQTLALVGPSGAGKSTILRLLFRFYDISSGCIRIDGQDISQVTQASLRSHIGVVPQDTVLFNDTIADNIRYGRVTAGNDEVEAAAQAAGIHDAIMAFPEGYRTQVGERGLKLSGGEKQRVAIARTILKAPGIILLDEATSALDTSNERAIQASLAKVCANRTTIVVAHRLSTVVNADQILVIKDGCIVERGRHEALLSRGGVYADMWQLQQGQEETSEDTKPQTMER
AP-2 complex subunit beta (Homo sapiens), sequence (P63010 whole entry, looked up, the tested form may be a part, one chain of several): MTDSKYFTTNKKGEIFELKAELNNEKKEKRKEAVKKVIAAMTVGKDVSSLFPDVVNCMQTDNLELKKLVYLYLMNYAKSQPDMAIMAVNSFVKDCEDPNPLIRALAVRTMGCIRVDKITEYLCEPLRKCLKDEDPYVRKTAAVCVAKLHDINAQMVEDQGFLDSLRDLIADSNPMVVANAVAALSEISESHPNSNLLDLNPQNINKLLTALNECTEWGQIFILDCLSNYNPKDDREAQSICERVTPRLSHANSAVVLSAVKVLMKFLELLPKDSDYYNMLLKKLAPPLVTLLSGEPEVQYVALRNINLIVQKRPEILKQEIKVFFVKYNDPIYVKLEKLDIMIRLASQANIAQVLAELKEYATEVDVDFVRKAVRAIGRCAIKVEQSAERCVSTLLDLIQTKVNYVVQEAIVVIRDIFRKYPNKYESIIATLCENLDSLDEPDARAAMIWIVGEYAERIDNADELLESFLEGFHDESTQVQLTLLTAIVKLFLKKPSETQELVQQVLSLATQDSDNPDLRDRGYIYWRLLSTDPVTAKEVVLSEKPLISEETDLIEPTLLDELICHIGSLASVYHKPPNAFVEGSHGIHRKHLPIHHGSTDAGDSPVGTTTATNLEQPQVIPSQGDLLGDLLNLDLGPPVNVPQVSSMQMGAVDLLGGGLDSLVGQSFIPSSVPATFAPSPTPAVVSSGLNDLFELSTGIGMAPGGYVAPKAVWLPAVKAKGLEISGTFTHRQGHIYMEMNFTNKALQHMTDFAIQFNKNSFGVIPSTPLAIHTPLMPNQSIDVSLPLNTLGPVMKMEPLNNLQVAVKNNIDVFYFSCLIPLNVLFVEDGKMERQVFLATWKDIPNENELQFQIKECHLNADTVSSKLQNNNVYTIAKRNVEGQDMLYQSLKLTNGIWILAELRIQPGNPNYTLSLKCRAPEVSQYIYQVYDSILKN

As for `CC1CC(OC(=O)C(O)c2ccccc2)CC(C)(C)N1C` (stereo not given), the percent of DMSO control GFP in test [1] was 94.4% (inactive). The results for the GFP response vs DMSO in [2] and in test [4] were 112% (inactive) and 111% (inactive), respectively. Besides, the percent response of DMSO control in [3] was 94.8% (inactive). Also, the GFP response, % of DMSO in test [5] is 97.5% (inactive). In addition, in test [6], the double positive events was 57.9%. The vesicle binding response in test [6] was 217% (inactive). The inhibition is -8.62% (inactive) in test [7], -13.2% (inactive) in test [11] and 5% (inactive) in test [15]. The superoxide response (% of plate) in test [8] is 99.3% (inactive). Also, the aptamer binding inhibition in [9] is 0% (inactive). For the same compound, the response is 0.13% (inactive) in test [10] and 7.51% (inactive) in test [12]. The binding (% of control) in test [13] is 103% (inactive). Besides, the efflux inhibition (fraction of control) in [14] was -0.03 (inactive). Besides, the differentiation response in [16] was -18.4% (inactive).
Consider `COc1c2c(nc3occc13)C(CC=C(C)C)(OC)C(O)CC2` (stereo not given), for which, in [1], the percent of DMSO control GFP is 89.1% (inactive). Besides, the values for the GFP response vs DMSO in test [2] and in test [4] were 131% (inactive) and 95.7% (inactive), respectively. The percent response of DMSO control in test [3] was 110% (inactive). For the same compound, the GFP response, % of DMSO in test [5] was 98.2% (inactive). This compound yielded a double positive events in test [6] of 63.2%. For the same compound, the vesicle binding response in test [6] is 144% (inactive). For the same compound, the inhibition in [7] was -4.21% (inactive); in test [11], -9.37% (inactive); in test [15], 11% (inactive). The superoxide response (% of plate) in [8] is 95.4% (inactive). In test [9], the aptamer binding inhibition is 6% (inactive). For the same compound, the response was 3.58% (inactive) in test [10] and -1.04% (inactive) in test [12]. In addition, in test [13], the binding (% of control) is 103% (inactive). Further, the efflux inhibition (fraction of control) in test [14] is 0.01 (inactive). In addition, the differentiation response in [16] is 3.28% (inactive).
In the case of `COc1ccc2[nH]c3c(=O)n(/N=C/[C@H]4C(C)C=C(C)CC4C)c(=O)[nH]c3c2c1` (stereo not given in full), the percent of DMSO control GFP in test [1] is 99.9% (inactive). In addition, the GFP response vs DMSO is 109% (inactive) in test [2] and 107% (inactive) in test [4]. Also, the percent response of DMSO control in [3] is 92% (inactive). In addition, the GFP response, % of DMSO in test [5] is 102% (inactive). Further, in [6], the double positive events came out at 57.4%. Moreover, the vesicle binding response in test [6] was 6260% (inactive). In addition, the results for the inhibition in test [7], in [11] and in [15] were 6.4% (inactive), 32.4% (inactive) and 1% (inactive), respectively. Besides, the superoxide response (% of plate) in [8] is 95.3% (inactive). The aptamer binding inhibition in test [9] is 3% (inactive). The response in test [10] is 5.28% (inactive); in test [12], -6.18% (inactive). Moreover, in [13], the binding (% of control) is 98.7% (inactive). The efflux inhibition (fraction of control) in test [14] is 0.22 (inactive). For the same compound, in [16], the differentiation response is -28% (inactive).
In the case of `COCC1CCCN(Cc2cn[nH]c2-c2cc3ccccc3o2)C1` (stereo not given), the percent of DMSO control GFP in test [1] is 95.9% (inactive). Further, the values for the GFP response vs DMSO in test [2] and in test [4] were 109% (inactive) and 115% (inactive), respectively. Besides, in test [3], the percent response of DMSO control is 83.4% (inactive). Also, the GFP response, % of DMSO in test [5] was 102% (inactive). Also, in test [6], the double positive events turned out to be 63.3%. The vesicle binding response in test [6] is 181% (inactive). The inhibition was -14.1% (inactive) in [7], 0.03% (inactive) in test [11] and 7% (inactive) in test [15]. In test [8], the superoxide response (% of plate) is 98.3% (inactive). Also, the aptamer binding inhibition in test [9] was 2% (inactive). Further, the response was -14.2% (inactive) in [10] and 1.33% (inactive) in [12]. Moreover, the binding (% of control) in test [13] was 99.9% (inactive). The efflux inhibition (fraction of control) in test [14] was 0.05 (inactive). For the same compound, the differentiation response in test [16] is 5.6% (inactive).
Regarding `COc1ccc(S(N)(=O)=O)cc1C(N)=O`, the percent of DMSO control GFP in test [1] was 100% (inactive). Besides, the GFP response vs DMSO in [2] is 105% (inactive); in test [4], 101% (inactive). Also, in test [3], the percent response of DMSO control is 97.8% (inactive). Besides, in test [5], the GFP response, % of DMSO was 97% (inactive). Also, the double positive events in test [6] stood at 62%. In addition, in test [6], the vesicle binding response is 195% (inactive). Moreover, the inhibition was -0.45% (inactive) in [7], 13.4% (inactive) in test [11] and 11% (inactive) in test [15]. The superoxide response (% of plate) in test [8] was 106% (inactive). In addition, the aptamer binding inhibition in test [9] was 0% (inactive). Also, the response in [10] was 1.47% (inactive); in test [12], -1.59% (inactive). The binding (% of control) in test [13] was 91.1% (inactive). Besides, in test [14], the efflux inhibition (fraction of control) was 0.02 (inactive). The differentiation response in test [16] was -4.64% (inactive).
